# Test results: PubChem BioAssay (Tox21)
# The source made the active and inactive calls. A call without a number means that no potency is given here. Unless noted, calls follow the shape of the dose curve; as a rule, active = well fitted curve in the direction sought with a large enough effect in the repeat runs; inconclusive = weak or mixed curves; inactive = no such curve, though single readings can be large; an effect the other way counts as inactive or inconclusive.
# Legend:
# [1] = qHTS assay to identify small molecule antagonists of the glucocorticoid receptor (GR) signaling pathway - cell viability counter screen (AID 720693); also: nearly all actives have a fitted effect of over 55% in size
# [2] = qHTS assay for identifying genotoxic compounds that show differential cytotoxicity against isogenic chicken DT40 cell lines with known DNA damage response pathways - Rev3 mutant cell line (AID 743014); also: nearly all actives have a fitted effect of over 55% in size; also: potency is read from the fitted curve at half-maximal effect
# [3] = qHTS assay to identify small molecule antagonists of the androgen receptor (AR) signaling pathway using the MDA cell line - cell viability counter screen (AID 743041; also: nearly all actives have a fitted effect of over 45% in size)
# How it was run: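 MDA-kb2 AR-luc human breast carcinoma cells (MMTV-luciferase, AR/GR responsive) were treated with compounds plus R1881 agonist for 16 h at 37 °C. Viability was read as CellTiter-Fluor fluorescence in the same wells as the reporter assay.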
# [4] = qHTS assay to identify small molecule antagonists of the thyroid receptor (TR) signaling pathway - cell viability counter screen (AID 743064); also: nearly all actives have a fitted effect of over 50% in size; also: potency is read from the fitted curve at half-maximal effect
# How it was run: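 Plate GH3.TRE-Luc cells; incubate 4 h at 37 °C; add compound, then T3 to 1 nM final; incubate 23.5 h; add CellTiter-Fluor; incubate 30 min at 37 °C, 5% CO2; read fluorescence.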
# [5] = system: thyroid hormone receptor (rat, GH3 cells); test: qHTS assay to identify small molecule agonists of the thyroid receptor (TR) signaling pathway (AID 743066; calls by dose curve)
# [6] = target: Estrogen receptor (Homo sapiens) (UniProt P03372); test: qHTS assay to identify small molecule antagonists of the estrogen receptor alpha (ER-alpha) signaling pathway (AID 743069; active = well fitted curve in the direction sought with a large enough effect in the signal ratio in the repeat runs, not every such curve was filed as active; inconclusive = weak or mixed curves, or effect the other way; inactive = no such curve, though single readings can be large or run the other way; the % refers to the signal ratio; also: potency is read from the fitted curve at half-maximal effect)
# How it was run: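 HEK293 cells stably carrying an ER-alpha-UAS-bla beta-lactamase reporter were pre-cultured overnight in 2% charcoal-stripped FBS medium. Test compounds in DMSO were added together with 17beta-estradiol for 18 hr at 37C. Read-out was fluorescence after 2 hr with LiveBLAzer B/G FRET substrate at room temperature.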
# [7] = qHTS assay to identify small molecule antagonists of the estrogen receptor alpha (ER-alpha) signaling pathway - cell viability counter screen (AID 743074; calls by dose curve; also: nearly all actives have a fitted effect of over 45% in size; also: potency is read from the fitted curve at half-maximal effect)
# [8] = target: Estrogen receptor (Homo sapiens) (UniProt P03372); test: qHTS assay to identify small molecule agonists of the estrogen receptor alpha (ER-alpha) signaling pathway (AID 743075; calls by dose curve)
# [9] = target: Estrogen receptor (Homo sapiens) (UniProt P03372); test: qHTS assay to identify small molecule agonists of the estrogen receptor alpha (ER-alpha) signaling pathway using the BG1 cell line (AID 743079); conditions: BG1Luc4E2 cells, ERE-luciferase agonist, 22 h; activation: at 70.3 µM (top of the series); also: nearly all actives have a fitted effect of over 20% in size; also: potency is read from the fitted curve at half-maximal effect
# [10] = qHTS assay to identify small molecule antagonists of the estrogen receptor alpha (ER-alpha) signaling pathway using the BG1 cell line - cell viability counter screen (AID 743081);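 also: compound given together with 17beta-estradiol as the ER stimulus; nearly all actives have a fitted effect of over 45% in size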
# Aromatase (Homo sapiens) = Aromatase (Homo sapiens) (UniProt P11511); test: qHTS assay to identify aromatase inhibitors (AID 743083); also: nearly all actives have a fitted effect of over 55% in size; also: potency is read from the fitted curve at half-maximal effect
# [11] = qHTS assay for identifying genotoxic compounds that show differential cytotoxicity against isogenic chicken DT40 cell lines with known DNA damage response pathways - wild type cell line (AID 743012); also: nearly all actives have a fitted effect of over 60% in size; also: potency is read from the fitted curve at half-maximal effect
# How it was run: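 Parental DNA repair-proficient DT40 cells, 300 per well, were pre-incubated ~0.5 h at 37 C/5% CO2, pin-dosed with compounds in DMSO, then incubated 40 h. Viability was read as CellTiter-Glo luminescence after 30 min at room temperature.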
# [12] = qHTS assay for identifying genotoxic compounds that show differential cytotoxicity against isogenic chicken DT40 cell lines with known DNA damage response pathways - Rad54/Ku70 mutant cell line (AID 743015); also: nearly all actives have a fitted effect of over 60% in size; also: potency is read from the fitted curve at half-maximal effect
# [13] = target: Androgen receptor (Homo sapiens) (UniProt P10275); test: qHTS assay to identify small molecule agonists of the androgen receptor (AR) signaling pathway using the MDA cell line (AID 743040; also: nearly all actives have a fitted effect of over 20% in size)
# How it was run: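 MDA-kb2 breast carcinoma cells stably carrying an MMTV-driven luciferase reporter (AR- and GR-responsive) were seeded and held 5 h at 37C, 0% CO2, then exposed to compounds in DMSO for 16 h. Luminescence was read 30 min after ONE-Glo addition.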
# [14] = target: Androgen receptor (Homo sapiens) (UniProt P10275); test: qHTS assay to identify small molecule antagonists of the androgen receptor (AR) signaling pathway using the MDA cell line (AID 743042; also: potency is read from the fitted curve at half-maximal effect; nearly all actives have a fitted effect of over 55% in size)
# How it was run: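 MDA-kb2 cells (human breast carcinoma, stably carrying an MMTV-luciferase reporter responsive to AR and GR) were plated at 3,000 cells/well and preincubated 5 hr at 37C, then given compound plus R1881 agonist for 16 h. ONE-Glo luminescence was read.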
# [15] = qHTS assay to identify small molecule antagonists of the thyroid receptor (TR) signaling pathway (AID 743065); also: nearly all actives have a fitted effect of over 55% in size; also: potency is read from the fitted curve at half-maximal effect
# How it was run: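 GH3.TRE-Luc rat pituitary cells carrying two TR response elements driving luciferase were plated for 4 h, given compound plus 1 nM T3 (final), and incubated 23.5 h at 37 C. ONE-Glo luminescence measured reporter inhibition; CellTiter-Fluor fluorescence tracked cytotoxicity.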
# [16] = qHTS assay to identify small molecule antagonists of the androgen receptor (AR) signaling pathway - cell viability counter screen (AID 743033; also: nearly all actives have a fitted effect of over 45% in size; also: potency is read from the fitted curve at half-maximal effect)
# [17] = qHTS assay to identify small molecule antagonists of the estrogen receptor alpha (ER-alpha) signaling pathway using the BG1 cell line (AID 743080; calls by dose curve; also: nearly all actives have a fitted effect of over 25% in size; also: potency is read from the fitted curve at half-maximal effect)
# How it was run: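 Antagonist mode: compounds in DMSO were pinned onto BG1-Luc-4E2 cells alongside 17beta-estradiol agonist, incubated 21.5 h, and ERE-driven luciferase measured with ONE-Glo. Cytotoxicity was multiplexed using CellTiter-Fluor fluorescence.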
# [18] = target: Androgen receptor (Homo sapiens) (UniProt P10275); test: qHTS assay to identify small molecule antagonists of the androgen receptor (AR) signaling pathway (AID 743035; active = well fitted inhibition curve with a large enough effect in the signal ratio in the repeat runs, not every such curve was filed as active; inconclusive = weak or mixed curves, or effect the other way; inactive = no such curve, though single readings can be large or run the other way; the % refers to the signal ratio)
# How it was run: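 HEK293 cells stably carrying a UAS-driven beta-lactamase reporter (AR-UAS-bla GripTite) were plated for 4 h at 37C, then given compound and the agonist R1881 and incubated 16 h. Reporter activity was read by LiveBLAzer B/G FRET fluorescence after 2 h at room temperature.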
# Sequence of Androgen receptor (Homo sapiens) (P10275 whole entry, looked up): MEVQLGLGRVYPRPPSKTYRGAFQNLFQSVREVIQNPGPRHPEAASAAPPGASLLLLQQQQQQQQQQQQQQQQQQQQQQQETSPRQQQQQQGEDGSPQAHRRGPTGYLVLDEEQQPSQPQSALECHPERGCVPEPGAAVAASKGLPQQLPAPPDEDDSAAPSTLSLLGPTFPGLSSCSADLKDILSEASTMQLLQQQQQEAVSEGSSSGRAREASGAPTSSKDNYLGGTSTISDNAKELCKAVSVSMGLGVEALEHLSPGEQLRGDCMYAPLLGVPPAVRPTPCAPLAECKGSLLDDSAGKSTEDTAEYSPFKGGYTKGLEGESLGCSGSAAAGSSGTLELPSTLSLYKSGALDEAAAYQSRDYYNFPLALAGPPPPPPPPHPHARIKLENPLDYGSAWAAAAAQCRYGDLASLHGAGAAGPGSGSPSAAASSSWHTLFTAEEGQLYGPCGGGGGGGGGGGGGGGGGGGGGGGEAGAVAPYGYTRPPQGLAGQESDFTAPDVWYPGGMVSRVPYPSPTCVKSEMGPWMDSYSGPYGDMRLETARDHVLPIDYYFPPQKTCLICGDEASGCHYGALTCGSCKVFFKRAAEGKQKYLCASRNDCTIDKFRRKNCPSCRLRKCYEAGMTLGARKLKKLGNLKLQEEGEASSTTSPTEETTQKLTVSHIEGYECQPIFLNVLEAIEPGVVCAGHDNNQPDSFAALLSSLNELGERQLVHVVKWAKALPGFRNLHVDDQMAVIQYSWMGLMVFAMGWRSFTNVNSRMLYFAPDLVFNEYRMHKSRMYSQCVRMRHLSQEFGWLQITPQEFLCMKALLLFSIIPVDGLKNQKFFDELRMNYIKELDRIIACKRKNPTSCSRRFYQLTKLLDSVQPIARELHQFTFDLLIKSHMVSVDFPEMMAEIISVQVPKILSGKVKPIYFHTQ
# Sequence of Estrogen receptor (Homo sapiens) (P03372 whole entry, looked up): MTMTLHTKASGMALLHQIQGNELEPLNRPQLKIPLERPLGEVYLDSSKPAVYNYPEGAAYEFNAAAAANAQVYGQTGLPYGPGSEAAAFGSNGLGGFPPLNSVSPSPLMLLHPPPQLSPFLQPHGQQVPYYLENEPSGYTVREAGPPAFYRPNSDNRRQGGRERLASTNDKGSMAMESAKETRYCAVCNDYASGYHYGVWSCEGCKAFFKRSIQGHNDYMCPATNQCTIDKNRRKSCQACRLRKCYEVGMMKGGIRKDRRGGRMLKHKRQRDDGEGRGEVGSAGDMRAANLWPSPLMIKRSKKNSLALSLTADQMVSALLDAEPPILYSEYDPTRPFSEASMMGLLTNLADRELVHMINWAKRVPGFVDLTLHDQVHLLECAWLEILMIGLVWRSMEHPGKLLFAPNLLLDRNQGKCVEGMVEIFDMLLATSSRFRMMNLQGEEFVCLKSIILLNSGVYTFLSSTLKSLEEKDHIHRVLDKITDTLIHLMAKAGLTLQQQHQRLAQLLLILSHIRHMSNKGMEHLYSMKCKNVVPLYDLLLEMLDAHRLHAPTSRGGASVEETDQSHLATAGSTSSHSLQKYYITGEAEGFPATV
# Sequence of Aromatase (Homo sapiens) (P11511 whole entry, looked up): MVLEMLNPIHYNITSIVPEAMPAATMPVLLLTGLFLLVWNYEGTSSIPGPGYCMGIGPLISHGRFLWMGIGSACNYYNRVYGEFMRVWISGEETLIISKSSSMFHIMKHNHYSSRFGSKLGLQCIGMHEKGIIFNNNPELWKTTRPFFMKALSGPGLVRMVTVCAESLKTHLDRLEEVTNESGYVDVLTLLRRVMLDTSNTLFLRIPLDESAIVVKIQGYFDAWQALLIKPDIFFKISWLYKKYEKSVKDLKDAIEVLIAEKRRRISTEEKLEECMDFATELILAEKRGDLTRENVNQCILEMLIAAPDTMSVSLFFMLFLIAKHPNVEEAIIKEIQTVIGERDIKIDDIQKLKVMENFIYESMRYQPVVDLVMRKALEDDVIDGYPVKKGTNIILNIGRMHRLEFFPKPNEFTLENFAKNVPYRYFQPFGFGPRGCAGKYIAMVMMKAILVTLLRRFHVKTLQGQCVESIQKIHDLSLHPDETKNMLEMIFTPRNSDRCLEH
SMILES,Potency [1],Potency [2],Potency [3],Potency [4],outcome [5],Potency [6],Potency [7],Potency [8],Potency [9],Potency [10],Potency (Aromatase (Homo sapiens)),Potency [11],Potency [12],Potency [13],Potency [14],Potency [15],Potency [16],Potency [17],Potency [18]
O=C(Nc1ccccc1)Nc1ccccc1,inactive,48.8 µM (active),inactive,inactive,inactive,inactive,inactive,inactive,19.4 µM (active),inactive,inactive,,,,,,,,
Cc1cc2nc3ccc(=[N+](C)C)cc-3sc2cc1N,,2.11 µM (active),,26.6 µM (active),,,inactive,inactive,,inactive,5.31 µM (active),0.596 µM (active),0.596 µM (active),inactive,4.22 µM (active),21.1 µM (active),,,
COCCOC,inactive,,inactive,inactive,inactive,,inactive,,,inactive,,,,,,inactive,inactive,,
CCCCCCCCCCCC[N+](C)(C)CC(=O)[O-],,27.3 µM (active),inactive,,inactive,,inactive,inactive,inactive,inactive,inactive,27.3 µM (active),61.1 µM (active),,,54.5 µM (active),,inactive,
Nc1nc(Cl)nc2c1ncn2[C@@H]1O[C@H](CO)[C@@H](O)[C@@H]1F,,0.0019 µM (active),inactive,0.237 µM (active),inactive,,,inactive,inactive,inactive,,0.0019 µM (active),0.0024 µM (active),,,0.133 µM (active),,3.76 µM (active),
CCCCN(CCCC)C(=S)SSC(=S)N(CCCC)CCCC,,inactive,inactive,,,inactive,,inactive,inactive,inactive,inactive,,inactive,,,inactive,,inactive,
Cc1nc2ccccn2c(=O)c1CCN1CCC(C(=O)c2ccc(F)cc2)CC1,inactive,inactive,inactive,,inactive,inactive,inactive,inactive,inactive,inactive,inactive,,,,,,,,
CC(C)(O)c1ccccc1CC[C@@H](SCC1(CC(=O)O)CC1)c1cccc(/C=C/c2ccc3ccc(Cl)cc3n2)c1,,inactive,inactive,,,,,inactive,,inactive,inactive,inactive,inactive,inactive,,,inactive,,inactive
CN(C)CCOC1=Cc2ccccc2Sc2ccc(Cl)cc21,,6.68 µM (active),,10.6 µM (active),,inactive,,inactive,inactive,inactive,,5.31 µM (active),5.96 µM (active),,,9.44 µM (active),,inactive,
CCCCCCCCCCCC[N+](C)(C)CCCS(=O)(=O)[O-],inactive,,inactive,,inactive,inactive,49.6 µM (active),inactive,inactive,inactive,inactive,,27.6 µM (active),,,24.6 µM (active),,inactive,
CC[C@@H]([C@H](C)O)n1ncn(-c2ccc(N3CCN(c4ccc(OC[C@@H]5CO[C@@](Cn6cncn6)(c6ccc(F)cc6F)C5)cc4)CC3)cc2)c1=O,,1.88 µM (active),inactive,,inactive,,inactive,,,,inactive,1.19 µM (active),1.68 µM (active),,,26.6 µM (active),inactive,,
Cc1nccn1-c1ccc(Sc2cccc(C3(C(N)=O)CCOCC3)c2)cc1,,1.54 µM (active),,27.3 µM (active),,0.275 µM [inconclusive] (active),inactive,,,inactive,54.5 µM (active),0.77 µM (active),1.37 µM (active),,,4.86 µM (active),4.9 µM (active),1.93 µM (active),
Cc1ccc(Nc2nccc(N(C)c3ccc4c(C)n(C)nc4c3)n2)cc1S(N)(=O)=O,,11.9 µM (active),,inactive,inactive,,,inactive,,,,9.44 µM (active),10.6 µM (active),inactive,,6.68 µM (active),inactive,,
Nc1ccc(C(=O)OCCCOC(=O)c2ccc(N)cc2)cc1,inactive,,inactive,,inactive,,inactive,inactive,,inactive,30.6 µM (active),,,,,,inactive,inactive,
CC(CCO)CCc1ccccc1 (configuration not stated),inactive,,inactive,inactive,inactive,inactive,inactive,inactive,inactive,inactive,inactive,,inactive,,,inactive,inactive,inactive,
